Measurements: the supplement of paper PMC11417369
± gives the standard deviation of the averaged measurements. In all, about 25,000 sequences were measured (“ln(normalized median fluorescence intensity)”: median about 8.9, highest 2% from about 10 on). This excerpt belongs to a sample that is enriched for the highest values.

test system: PfAP2-LT AP2 domain (GST-tagged); assay: gcPBM binding intensity (ln(normalized median fluorescence intensity)); higher = stronger DNA binding
Summary of the method: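 Using an Agilent 4 × 180k array, primer-extended double-stranded 36-bp intergenic genomic probes and negative controls were exposed for 1 h to GST-fused P. falciparum DNA-binding domains expressed in E. coli. Binding was carried out in 1× PBS with 1% milk, 0.2 mg/ml BSA, 0.5% salmon testes DNA and 0.03% Triton X-100, and protein was detected with Alexa488 anti-GST antibody and a 488 nm scan. Binding intensity is the highest Masliner-normalised natural-log median intensity across replicate spots of either probe orientation.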

Sequence	gcPBM binding intensity (ln)
GGTACATACAAACACACACACAAAAAAAAAAAAATA [CACACA_site1577]	9.65 ± 0.4
ATAGTTACACGCCAAAAAAAAAAAAAAAAAAAAAAA [CACACA_negctrl_site1133]	8.21 ± 0.42
AATCATGCTCCGGAAAGTACATAAATAAATAAATAA [XGTACX_site1690]	8.85 ± 0.56
TATAAGTGCCGTTATACACACGTTATATAAATATTA [CACACA_site4401]	8.81 ± 0.4
TATATACATAGACACCCACACACAAAAAAAAAAAAA [CACACA_site8186]	9.43 ± 0.42
TATTAATACGGACACACACACACACTAGATAAAATA [CACACA_site4295]	10.1 ± 0.11
ATAATATTGTGGTATACACACCTTACAAAAAGGTAC [CACACA_site5582]	8.96 ± 0.42
TACAGACATACATACACACATACATACAGACATACA [CACACA_site1941]	9.43 ± 0.38
TTTAAAACCTTACATACACACAAATATGTAAATATA [CACACA_site6464]	8.75 ± 0.42
CAAAAGAAGGTAAACACACACACACCCATACAAAAA [CACACA_site3765]	10.1 ± 0.43
GTTCATAAATTAAACACACACACACCGCTGGATACC [CACACA_site5779]	9.77 ± 0.16
TTCAAAATAAAAAATTCACACACATATATATATATA [CACACA_site8653]	9.44 ± 0.17
CAAACAAACGGACACACACACACACCCAAAAATGAT [CACACA_site5363]	10.1 ± 0.18
TAAAAGGATACATATACACACATATATATATATATA [CACACA_site2791]	9.72 ± 0.13
TACACGCTAAAATACACACACACACCCACATATATA [CACACA_site4153]	10.2 ± 0.11
TATTAAACGAAACACACACACACACCCATATATAAA [CACACA_site759]	10.23 ± 0.099
GTTTATATTAAACAAACACACACATATATATATATA [CACACA_site8749]	9.57 ± 0.18
TATTTTTTTTGATATTGTACTTTTTTATTATTTTTT [XGTACX_site566]	8.76 ± 0.51
AACACGCGCAGACACACACACACACCCACATATATA [CACACA_site2205]	10.3 ± 0.27

Sequence	gcPBM binding intensity (ln)
ATATATATATATATATGTACGTACTCAGTTATGCCT [XGTACX_site453]	10.2 ± 0.29
TCAAAGCACACATACACACACATATAGATTTATATA [CACACA_site6272]	9.73 ± 0.16
ATATATATATTTTTATGAGGCATAAGTAATATTTTT [TGCATGCA_negctrl_site317]	8.53 ± 0.4
TTCAAAGGGAAATTAACACACACATATATATATATA [CACACA_site8777]	9.71 ± 0.2
CACAAAGACACAAACACACACACACCCACATACATA [CACACA_site452]	9.86 ± 0.24
TTATAAATTCAATGTACTACACAAAATGAATTTAAT [XGTACX_site6683]	8.53 ± 0.35
CATATACACGAACACACACACATATAAATAAATATA [CACACA_site6379]	9.74 ± 0.29
GCACGAAACAATGTATATATATATATATATATATAT [GTGCAC_negctrl_site412]	10.32 ± 0.078
AGCACGCACAGACACACACACATATTTATATTTATA [CACACA_site6291]	9.72 ± 0.39
CGGACATACTAACGGACACACGTAAGAAAAAAAAAG [CACACA_site4504]	9.05 ± 0.64
CAAACATATTAATGTACACACACCCACCCACAAACA [CACACA_site2752]	10.2 ± 0.29
TTTTGGTGGGTTACAAGTACTCAAAATGGATTGTTA [XGTACX_site1951]	8.56 ± 0.38
AAAAAAAAAAAAAAAACACACACATATATATAATAT [CACACA_site9038]	9.3 ± 0.41
AACATTATAAGACACACACACACATATATATATATA [CACACA_site8259]	10.3 ± 0.3
TTAATTAAGAAACACACACACATATATATATATATT [CACACA_site2290]	9.79 ± 0.12
TTTCTTTTTTTTTTTTTTTCTGGCTTTTTCTCTTTT [TGCATGCA_negctrl_site599]	8.69 ± 0.49
AAAAATAAAAAAATGACACACATATATATATATATA [CACACA_site2307]	9.85 ± 0.11
AAAATTATTTTTATGTGTACTTATTTATTATTTATA [XGTACX_site6665]	8.79 ± 0.46
ATTTAATACAAATACACACACAAATAAATACAGATA [CACACA_site5956]	9.47 ± 0.26

Sequence	gcPBM binding intensity (ln)
ATATGGAATAATACGCGTACACACATATATATATTA [XGTACX_site307]	9.34 ± 0.3
TGTACAAATATGTACACACACACATATATATATATA [CACACA_site584]	9.88 ± 0.085
TATAATAAATCAAATGCACACACACTAATAAAAAAA [CACACA_site7937]	9.63 ± 0.35
ATATATATATATATATGTACTCATATTTTATTATTT [XGTACX_site898]	9.665 ± 0.078
TTTAAGCAAAAACACACACACATATATATATATATA [CACACA_site349]	10.1 ± 0.16
AGAAAAGGACATATATGTACTTATCAATATAGAAAC [XGTACX_site1042]	9.04 ± 0.48
AATATAAATAATGTTAAACACACATACCGATATATA [CACACA_site8869]	9.02 ± 0.45
TTAATATAAGCAAATACACACACACCGATATATATA [CACACA_site9269]	9.8 ± 0.26
AGAACCATATATAAATGTACATGTTAATATGAATAA [XGTACX_site130]	8.93 ± 0.42
TATACACCCAGACACACACACACACCCAAAAAAAAA [CACACA_site497]	10.2 ± 0.3
ATAGTATACAGACACACACACACACGGATATAAATA [CACACA_site6914]	10.1 ± 0.36
TTGTTTCAAAATTAAACACACACAAAAAAAAAAAAA [CACACA_site8856]	8.86 ± 0.52
TAAACAGACATATAAACACACATACATACATACATA [CACACA_site7215]	9.41 ± 0.32
AATAATAAACACAATCAAATAAAATATGAAATATAA [GTGCAC_negctrl_site307]	8.84 ± 0.49
AATACACGCAGACACACACACAAAAAAAAAAAAAAA [CACACA_site6384]	9.53 ± 0.61
AAGGATATAACATACACACACACACCCATATATATA [CACACA_site4142]	10.08 ± 0.099
TAATATTTCGCACTGTGTACTGAAATATTTATATCG [XGTACX_site516]	8.76 ± 0.36
AACATATATAATATTTGTACTTATATACAAAATATG [XGTACX_site7502]	8.64 ± 0.4
CACCCACCCACATACACACACATACACATATATATA [CACACA_site1722]	10 ± 0.22
